From PubChem BioAssay AID1159580 (chemical genetic matrix, 2015)
The campaign covered roughly 5,500 compounds. About 2,000 (36%) were called active. Another 18% or so got no clear call; they are omitted. Cut-off read from the data, not from the text of the source: active = normalized growth mostly below about 0.91 (no sharp cut-off); inconclusive = no clear call, values can overlap the other calls; inactive = mostly above about 0.92. The list shows a part of the results.

Test: chemical genetic growth profiling, strain panel (AID 1159580);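 note: tested at 20 µM; growth read once vehicle control cultures reached saturation at 30 °C; 1 = growth at the plate median or of vehicle wells; lower values mean less growth of the strain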
Conditions: growth OD

Measured: normalized growth

C[N+](C)(C)CCOP(=O)([O-])OP(=O)(O)OC[C@H]1OC(n2ccc(N)nc2=O)[C@H](O)[C@@H]1O (some centres not stated)
inactive: S. cerevisiae deletion strains, locus YJR075W, strain HOC1, stronger effect = lower value 0.975 | S. cerevisiae deletion strains, locus YKL009W, strain mrt4, stronger effect = lower value 1.03 | S. cerevisiae deletion strains, locus YKL068W, stronger effect = lower value 0.991 | S. cerevisiae deletion strains, locus YKL085W, strain MDH1 (second series), stronger effect = lower value 1.02 | S. cerevisiae deletion strains, locus YKL085W, strain MDH1, stronger effect = lower value 1.02 | S. cerevisiae deletion strains, locus YKL160W, strain elf1, stronger effect = lower value 0.984 | S. cerevisiae deletion strains, locus YKL190W, strain CNB1, stronger effect = lower value 0.999 | S. cerevisiae deletion strains, locus YKR001C, strain vps1, stronger effect = lower value 1.01 | S. cerevisiae deletion strains, locus YKR026C, strain gcn3, stronger effect = lower value 0.979 | S. cerevisiae deletion strains, locus YKR091W, strain srl3, stronger effect = lower value 0.982 | S. cerevisiae deletion strains, locus YLL001W, strain dnm1, stronger effect = lower value 0.963 | S. cerevisiae deletion strains, locus YLL026W, stronger effect = lower value 0.985 | S. cerevisiae deletion strains, locus YLL041C, strain sdh2, stronger effect = lower value 0.98 | S. cerevisiae deletion strains, locus YLR027C, strain aat2, stronger effect = lower value 0.987 | S. cerevisiae deletion strains, locus YLR039C, strain RIC1, stronger effect = lower value 1.03 | S. cerevisiae deletion strains, locus YLR058C, strain SHM2, stronger effect = lower value 1 | S. cerevisiae deletion strains, locus YLR102C, strain apc9, stronger effect = lower value 1.01 | S. cerevisiae deletion strains, locus YLR113W, strain HOG1, stronger effect = lower value 0.978 | S. cerevisiae deletion strains, locus YLR221C, strain rsa3, stronger effect = lower value 1.01 | S. cerevisiae deletion strains, locus YLR258W, strain gsy2, stronger effect = lower value 0.999 | S. cerevisiae deletion strains, locus YLR262C, strain YPT6 (second series), stronger effect = lower value 0.98 | S. cerevisiae deletion strains, locus YLR262C, strain YPT6, stronger effect = lower value 0.993 | S. cerevisiae deletion strains, locus YLR268W, strain sec22, stronger effect = lower value 0.974 | S. cerevisiae deletion strains, locus YLR320W, strain mms22, stronger effect = lower value 1.01 | S. cerevisiae deletion strains, locus YLR330W, strain CHS5, stronger effect = lower value 1 | S. cerevisiae deletion strains, locus YLR342W, strain FKS1 (second series), stronger effect = lower value 1.05 | S. cerevisiae deletion strains, locus YLR342W, strain FKS1, stronger effect = lower value 0.974 | S. cerevisiae deletion strains, locus YLR357W, strain rsc2, stronger effect = lower value 0.994 | S. cerevisiae deletion strains, locus YLR370C, strain arc18, stronger effect = lower value 0.981 | S. cerevisiae deletion strains, locus YLR371W, strain rom2, stronger effect = lower value 1.01 | S. cerevisiae deletion strains, locus YLR384C, strain iki3, stronger effect = lower value 0.981 | S. cerevisiae deletion strains, locus YLR418C, strain cdc73, stronger effect = lower value 0.963 | S. cerevisiae deletion strains, locus YML016C, strain PPZ1, stronger effect = lower value 1 | S. cerevisiae deletion strains, locus YML032C, strain rad52, stronger effect = lower value 1.02 | S. cerevisiae deletion strains, locus YML120C, strain ndi1, stronger effect = lower value 0.999 | S. cerevisiae deletion strains, locus YML124C, strain tub3, stronger effect = lower value 1.01 | S. cerevisiae deletion strains, locus YMR058W, strain fet3, stronger effect = lower value 0.978 | S. cerevisiae deletion strains, locus YMR078C, strain ctf18, stronger effect = lower value 1 | S. cerevisiae deletion strains, locus YMR125W, strain sto1, stronger effect = lower value 0.994 | S. cerevisiae deletion strains, locus YMR129W, stronger effect = lower value 0.981 | S. cerevisiae deletion strains, locus YMR205C, strain PFK2, stronger effect = lower value 0.99 | S. cerevisiae deletion strains, locus YMR223W, strain ubp8, stronger effect = lower value 1.02 | S. cerevisiae deletion strains, locus YMR231W, strain pep5, stronger effect = lower value 0.989 | S. cerevisiae deletion strains, locus YMR263W, strain SAP30, stronger effect = lower value 0.983 | S. cerevisiae deletion strains, locus YMR307W, strain GAS1, stronger effect = lower value 1.04 | S. cerevisiae deletion strains, locus YNL067W, strain RPL9B, stronger effect = lower value 0.969 | S. cerevisiae deletion strains, locus YNL071W, strain lat1, stronger effect = lower value 0.991 | S. cerevisiae deletion strains, locus YNL128W, strain TEP1, stronger effect = lower value 0.943 | S. cerevisiae deletion strains, locus YNL153C, strain GIM3, stronger effect = lower value 0.985 | S. cerevisiae deletion strains, locus YNL183C, strain NPR1, stronger effect = lower value 0.964 | S. cerevisiae deletion strains, locus YNL209W, strain ssb2, stronger effect = lower value 1 | S. cerevisiae deletion strains, locus YNL233W, strain BNI4, stronger effect = lower value 0.994 | S. cerevisiae deletion strains, locus YNL248C, strain rpa49, stronger effect = lower value 1 | S. cerevisiae deletion strains, locus YNL250W, strain rad50, stronger effect = lower value 1 | S. cerevisiae deletion strains, locus YNL271C, strain bni1, stronger effect = lower value 0.995 | S. cerevisiae deletion strains, locus YNL298W, strain CLA4, stronger effect = lower value 1 | S. cerevisiae deletion strains, locus YNL307C, strain MCK1, stronger effect = lower value 1.02 | S. cerevisiae deletion strains, locus YNL322C, strain KRE1 (second series), stronger effect = lower value 0.975 | S. cerevisiae deletion strains, locus YNL322C, strain KRE1, stronger effect = lower value 0.998 | S. cerevisiae deletion strains, locus YNR049C, strain mso1, stronger effect = lower value 0.972 | S. cerevisiae deletion strains, locus YNR052C, strain pop2, stronger effect = lower value 1.02 | S. cerevisiae deletion strains, locus YOL006C, strain TOP1, stronger effect = lower value 1.04 | S. cerevisiae deletion strains, locus YOL012C, strain htz1 0.746 | S. cerevisiae deletion strains, locus YOL147C, strain pex11, stronger effect = lower value 1 | S. cerevisiae deletion strains, locus YOR001W, strain rrp6, stronger effect = lower value 0.988 | S. cerevisiae deletion strains, locus YOR061W, strain CKA2, stronger effect = lower value 1 | S. cerevisiae deletion strains, locus YOR069W, strain VPS5, stronger effect = lower value 1 | S. cerevisiae deletion strains, locus YOR070C, strain gyp1, stronger effect = lower value 0.998 | S. cerevisiae deletion strains, locus YOR080W, strain dia2, stronger effect = lower value 0.985 | S. cerevisiae deletion strains, locus YOR083W, strain WHI5, stronger effect = lower value 0.989 | S. cerevisiae deletion strains, locus YOR106W, strain vam3, stronger effect = lower value 0.982 | S. cerevisiae deletion strains, locus YOR136W, strain idh2, stronger effect = lower value 1 | S. cerevisiae deletion strains, locus YOR144C, strain elg1, stronger effect = lower value 1 | S. cerevisiae deletion strains, locus YOR184W, strain ser1, stronger effect = lower value 1.03 | S. cerevisiae deletion strains, locus YOR231W, strain MKK1, stronger effect = lower value 1 | S. cerevisiae deletion strains, locus YOR265W, strain rbl2, stronger effect = lower value 0.985 | S. cerevisiae deletion strains, locus YOR270C, strain vph1, stronger effect = lower value 0.98 | S. cerevisiae deletion strains, locus YOR290C, strain snf2, stronger effect = lower value 1.01 | S. cerevisiae deletion strains, locus YOR316C, strain cot1, stronger effect = lower value 1.01 | S. cerevisiae deletion strains, locus YPL051W, strain arl3, stronger effect = lower value 0.999 | S. cerevisiae deletion strains, locus YPL055C, strain LGE1, stronger effect = lower value 0.937 | S. cerevisiae deletion strains, locus YPL078C, strain atp4, stronger effect = lower value 0.976 | S. cerevisiae deletion strains, locus YPL106C, strain sse1, stronger effect = lower value 0.993 | S. cerevisiae deletion strains, locus YPL240C, strain hsp82, stronger effect = lower value 0.993 | S. cerevisiae deletion strains, locus YPL241C, strain CIN2, stronger effect = lower value 0.992 | S. cerevisiae deletion strains, locus YPL256C, strain CLN2, stronger effect = lower value 0.982 | S. cerevisiae deletion strains, locus YPR119W, strain clb2, stronger effect = lower value 0.993 | S. cerevisiae deletion strains, locus YPR141C, strain kar3, stronger effect = lower value 0.993 | S. cerevisiae deletion strains, locus YPR163C, strain tif3, stronger effect = lower value 1.01 | S. cerevisiae deletion strains, locus YPR167C, strain met16, stronger effect = lower value 0.992 | S. cerevisiae deletion strains, strain wtn01, stronger effect = lower value 0.987 | S. cerevisiae strains, strain wild type, stronger effect = lower value 0.972
